# Laboratory results as given in PubChem BioAssay AID720591 (Broad Institute, 2013).
# Screen size: about 1,200 compounds; about 60 (5%) were called active. About 1% were inconclusive and are not listed. The list is a sample of the results. Results with a measured potency or affinity are listed apart. Unmarked numbers belong to inactive results.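 The calls were made as follows: active = Decreasing signal and fitted IC50 at most twice the top valid tested dose; inconclusive = Bad fit or a level curve showing 30 to 70% inhibition; inactive = the rest.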
# Molecular target: NAD-dependent protein deacylase sirtuin-5, mitochondrial (Homo sapiens) (UniProt Q9NXA8)
# Sequence (Q9NXA8 whole entry, looked up): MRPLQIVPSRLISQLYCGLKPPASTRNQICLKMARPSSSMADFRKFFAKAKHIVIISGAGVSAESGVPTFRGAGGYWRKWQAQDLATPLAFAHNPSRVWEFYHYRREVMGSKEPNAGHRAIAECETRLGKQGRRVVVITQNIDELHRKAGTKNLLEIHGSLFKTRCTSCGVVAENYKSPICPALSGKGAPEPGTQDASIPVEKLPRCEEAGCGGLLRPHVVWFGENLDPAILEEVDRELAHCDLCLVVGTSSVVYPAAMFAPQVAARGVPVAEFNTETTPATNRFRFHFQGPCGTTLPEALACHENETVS
# Assay: sirtuin-5 deacylation blockers, concentration series – biochemical, fluorescence imaging, cherry-pick, set 5, dose response (AID 720591);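 also: 0% = median of neutral control wells and -100% = median of positive control wells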
# Conditions: Purified SirT5, succinyl-peptide AMC, trypsin-coupled fluorescence; series mostly up to 15 µM; activity change, negative = inhibition: at the top concentration
row,SMILES,"activity change, negative = inhibition"
1,O=C(Nc1cccc(Br)c1)c1ccc(CSc2ccccc2)cc1,-25.6%
2,O=C(Cc1ccc(Cl)cc1)Nc1ccc(C(=O)N2CCCCC2)cc1,-15.9%
3,CN(C)C(=O)c1ccc(NC(=O)c2sccc2-c2ccccc2)cc1,12.8%
4,O=C(Cc1ccc(Cl)cc1)Nc1ccc(CN2CCCCC2)cc1,4.66%
5,C[C@@H](CSc1ccc(Br)cc1)CN1CC[C@H](NC(=O)OCc2ccccc2)CCC1=O,21.5%
6,Cc1cccc(C)c1NC(=O)CN(Cc1ccccc1)Cc1ccccc1,17.6%
7,CC(C)C(=O)Nc1cccc(COc2ccccc2CN(Cc2ccccc2)C(=O)OC(C)(C)C)c1,-27.9%
8,Cc1ccc(CNC(=O)CCc2ccc(S(=O)(=O)NCC(C)C)cc2)cc1,-24.4%
9,Cc1ccn2cc(CSc3ccccc3)nc2c1,6.69%
10,Clc1ccc(SCc2cn3ccccc3n2)cc1,-21.3%
11,Cc1cccc(COC[C@H](Cc2ccccc2)N2CCN(C(=O)c3cc(Cl)cc(Cl)c3)CCC2=O)c1,-29.7%
12,CCOC(=O)C1(C)CCN1C(=O)c1cccc(Cl)c1 (configuration not stated),-3.12%
13,COc1cc(OC)c(NS(=O)(=O)c2cc(C(=O)OCC(=O)NCC3CCCO3)ccc2OC)cc1Cl (configuration not stated),-26.7%
14,COc1cc(C(=O)NCCN2CCN(C(=O)c3cc(OC)c(OC)c(OC)c3)CC2)cc(OC)c1OC,3.49%
15,COc1cc(C(=O)N2CCNCC2)cc(OC)c1OC,-4.5%
16,CCN(C(=O)COC(=O)CNC(=O)c1ccccc1C)C1=CCCCC1,22.5%
17,COc1ccc(-n2c(SCC(N)=O)nnc2-c2ccco2)cc1,-23.9%
18,CNC(=O)CSc1nnc(-c2ccco2)n1-c1cccc(OC)c1,0.832%
19,COc1ccc(-c2cccc(C3CC=CC4C3C(=O)N(Cc3ccccc3)C4c3ccc(C(F)(F)F)cc3)c2)cc1 (configuration not stated),23.6%
20,CC(=O)N1N=C(c2cccc(NS(C)(=O)=O)c2)CC1c1cccs1 (configuration not stated),-25.8%
21,COC(=O)c1ccc(C)c(NC(=O)CSc2sc3c(O)cc(=O)[nH]c3c2C#N)c1,-17%
22,CSc1nsc(SCC(=O)Nc2ccc(Cl)c(C(=O)O)c2)n1,-17.9%

row,SMILES,"activity change, negative = inhibition"
1,CCCCc1c(-c2ccccc2F)ncn1CCc1ccccc1OC,13.7%
2,C[C@H](NC(=O)OCc1ccccc1)C(=O)NNC(=O)[C@H](C)NC(=O)OCc1ccccc1,-29.1%
3,CC(C)c1ccc(NC2CCCN(C(=O)CC3CCCC3)C2)cc1 (configuration not stated),20.8%
4,Cc1ccsc1C(=O)NNC(=O)CCN1CCN(c2ccccc2)CC1,-24.2%
5,Cc1sc(NC(=O)Cn2[nH]c(=O)c3ccccc3c2=O)nc1-c1ccccc1,-2.7%
6,Cc1ccc(-c2csc(NC(=O)Cn3[nH]c(=O)c4ccccc4c3=O)n2)cc1,-13.9%
7,CCN(c1ccccc1)S(=O)(=O)c1ccc2[nH]c(=O)[nH]c2c1,5.81%
8,Cc1cc(C)c(OCC(=O)NCC(C)(C)N2CCOCC2)c(C)c1,-12.2%
9,Cc1ccc2cc(CN(Cc3ccc(F)cc3)Cc3nnnn3C3CCCC3)c(=O)[nH]c2c1,6.37%
10,Cn1cc(Br)c(C(=O)Nc2c(F)c(F)c(F)c(F)c2F)n1,-22.1%
11,CN(C)CCNC(=O)c1cccc(S(=O)(=O)Nc2ccccc2F)c1,14%
12,CCN(CC(=O)Nc1ccc(NC(C)=O)cc1)C(=O)c1ccc(COc2ccc(C(C)(C)C)cc2)cc1,-1.48%
13,COc1ccc(OCC(=O)Nc2ccc(NC(=O)c3cccs3)cc2)cc1,-14.9%
14,Cc1ccc(C(C(=O)NC2CCCC2)N(Cc2ccco2)C(=O)CCC(=O)Nc2cc(C)on2)cc1 (configuration not stated),-17%
15,Cc1ccccc1OCC(O)CN1CCN(CC(O)COc2ccccc2C)CC1 (configuration not stated),8.37%
16,CCOC(=O)C1CCc2c(ccc3ccccc23)N1CCC#N (configuration not stated),12.2%
17,CC(C)(C)Cc1nnc(NC(=O)Cc2cccs2)s1,14.6%
18,CN(C)CCCNC(=O)c1cc(C(=O)c2ccccc2F)c[nH]1,1.08%
19,COc1ccc(C(=O)OCCN2CCCCC2)cc1,-12%
20,Cc1ccc(C(C(=O)NC(C)(C)C)N(Cc2ccco2)C(=O)CCC(=O)Nc2ccccn2)cc1 (configuration not stated),-11.8%
21,CCC(C)(C)NC(=O)C(c1ccc(OC)cc1)N(Cc1ccco1)C(=O)CCC(=O)Nc1cc(C)on1 (configuration not stated),-28.7%
22,COc1ccc([C@H]2N[C@]3(CCCN(Cc4cccn4C)C3=O)[C@H]3C(=O)N(C)C(=O)[C@@H]23)cc1,1.22%

row,SMILES,"activity change, negative = inhibition"
1,C=CCn1c(SCC(=O)c2ccc(O)c(O)c2)nnc1-c1ccc(C)cc1,-23.6%
2,COc1ccc(C)cc1N(C)C(=O)Cc1c(C(=O)O)n(C)c2ccccc12,-31.2%
3,COc1ccccc1NC(=O)CNc1ccc(F)c(Cl)c1,0.52%
4,CC1CN(CCOc2ccccc2-c2ccccc2)CC(C)O1 (configuration not stated),-17.6%
5,CCc1ccc(N(C(=O)CCC(=O)Nc2cc(C)on2)C(C(=O)NC2CCCC2)c2ccco2)cc1 (configuration not stated),8.88%
6,COc1cc(C(C)=O)ccc1OCc1cn(CC(=O)c2ccc(O)cc2)nn1,6.41%
7,CS(=O)(=O)N(CC(=O)N1CCCCCC1)c1cccc(F)c1,-22.2%
8,CS(=O)(=O)N(CC(=O)N1CCCC1)c1cccc(F)c1,-28.6%
9,C#CC1(NC(=O)NCCCC)CCCCC1,16.7%
10,Cc1ccc2nc(-c3ccccc3)c(Cc3cccc(Cl)c3)n2c1,-3.52%
11,Fc1ccc(-c2nc3ccc(Cl)cn3c2Cc2cccc(F)c2)cc1,12.6%
12,COc1ccccc1CNS(=O)(=O)c1cccs1,2.11%
13,C=C(C)Cn1c(N2CCN(c3ccc(OC)cc3)CC2)nc2c1c(=O)n(C)c(=O)n2C,-9.42%
14,Cn1cnc2c(NCc3ccco3)ncnc21,-20.1%
15,COC(=O)c1cccc(NC(=O)CSc2nnc(COc3ccc(C#N)cc3)n2-c2ccccc2)c1,-25.5%
16,Cc1cn(CC(=O)NCc2ccccc2)c(=O)[nH]c1=O,22.2%
17,O=C1OCCOC2CCCc3oc(C4=CCCCC4)c1c32 (configuration not stated),-23.7%
18,Cc1ccc(NS(=O)(=O)c2ccc3c(c2)N(C)CCO3)cc1,-1.07%
19,Cc1ccc2nc(SC(C)C(=O)N3CC(C)OC(C)C3)[nH]c2c1 (configuration not stated),11%
20,Cc1ccccc1NS(=O)(=O)c1ccc(C(=O)NCC2CCCO2)cc1 (configuration not stated),-30.8%
21,O=C(CSc1ccccc1Cl)N1CCOCC1,-29.6%
22,O=C(c1ccc(F)cc1)N1CCOCC1,38.5%

row,SMILES,"activity change, negative = inhibition"
1,CCOc1ccc(C(C)C)cc1S(=O)(=O)n1ccnc1C,-11.2%
2,Cc1ccc(S(=O)(=O)N(C)c2ccc(NS(C)(=O)=O)cc2)cc1,-2.72%
3,Cc1ccc(NC(=O)COCC(=O)Nc2ccc(F)cc2)cc1,36%
4,Cc1cccc(OC(=O)Nc2ccc(C(=O)O)c(O)c2)c1,-32.6%
5,O=C(Nc1ccccc1C(=O)O)c1cc(S(=O)(=O)Nc2ccccc2)ccc1Cl,15.5%
6,Cc1cc(NC(=O)CCC(=O)N(CCc2ccccc2)C(C(=O)NC2CCCC2)c2ccco2)no1 (configuration not stated),-7.32%
7,COc1ccc(CCNS(=O)(=O)c2cc3c4c(c2)CC(=O)N4CCC3)cc1,12.3%
8,Nc1cccc(-c2csc(-n3ncc(C(=O)O)c3C(F)(F)F)n2)c1,-36.1%
9,O=C(O)c1ccc2c(c1)ncn2C1CCCC1,-11.2%
10,Cc1ccnc(NC(=O)CCC(=O)N(Cc2ccco2)C(C(=O)NC(C)C)c2ccc(F)cc2)c1 (configuration not stated),-23.7%
11,NNC(=O)Cn1c(-c2ccccc2)cc2ccccc21,11.2%
12,CC(C)(C)OC(=O)N(CCc1ccccc1)Cc1ccc(OCc2cccc(NC(=O)C3CC3)c2)cc1,11.2%
13,COc1ccc(CCNC(=O)[C@H](C)NC(=O)N2CCn3c2nc2ccccc23)cc1OC,8.92%
14,Cc1ccccc1CN1CCN(Cc2ccc3cccc(F)c3n2)CC1CCO (configuration not stated),-26.9%
15,CNCc1cc(Br)c(OCC(=O)Nc2ccccc2OC)c(OC)c1,12.6%
16,COc1cccc(NC(=O)c2ccccc2)c1,-3.36%
17,COc1ccc(CC(=O)Nc2ccc(C(=O)NCC(C)C)cc2)cc1,8.8%
18,Cc1cc2nc(CSc3ccccc3)cc(=O)n2[nH]1,-15.6%
19,CCCCCCCCN1[C@@H](CC(=O)O)c2cc(C(F)(F)F)ccc2S1(=O)=O,-14.3%
20,Cc1c(Cc2ccc3c(c2)OCO3)sc(NC(=O)c2ccccc2)c1C(N)=O,-11.1%
21,Cc1cccc2nc(CSc3ccc(Cl)cc3)cn12,36.8%
22,Clc1ccc2nc(CSc3ccccc3)cn2c1,17%

row,SMILES,"activity change, negative = inhibition"
1,Cc1cccc(N(C(=O)c2snc(C(N)=O)c2N)C(C(=O)NCC2CCCO2)c2ccc3ncccc3c2)c1 (configuration not stated),4.66%
2,O=S(=O)(NCc1ccc2c(c1)OCO2)c1ccccc1F,4.96%
3,Cc1cccc(Cl)c1NC(=O)NCCCN1CCCCC1C (configuration not stated),-21.1%
4,Cc1ccc(S(=O)(=O)N2CCOCC2)cc1NC(=O)CSc1nnc2n1CCCCC2,-29.9%
5,CCN(CC)c1ccc(S(=O)(=O)N2CCOCC2)cc1NC(=O)Nc1ccccc1,-11.5%
6,CCOC(=O)C(N)CSC1CC(=O)N(c2ccc(OCC)cc2)C1=O (configuration not stated),-18.2%
7,CCOc1ccc(CN2CCN(C(=O)c3cccc(F)c3)CC2)cc1,8.06%
8,CCc1nnc(NC(=O)CCC(=O)N2CCN(c3cc(C)ccc3C)CC2)s1,8.84%
9,Cc1cccc(N2CCN(C(=O)c3ccc4nc[nH]c4c3)CC2)c1C,-1.76%
10,COc1cc(C(C)=O)ccc1OC(=O)CN1C(=O)c2ccccc2C1=O,11.6%
11,CC1(C(=O)NS(=O)(=O)c2ccccc2Cl)CCN1C(=O)Cc1cccc2ccccc12 (configuration not stated),31.4%
12,Cc1c(C(=O)c2ccc(N(C)C)cc2)c2ccccn2c1CCC#N,-5.98%
13,CCc1nonc1NC(=O)c1oc2ccc(Cl)cc2c1C,9.41%
14,COc1ccc2c(c1)C(=O)O[C@@H](c1ccccc1)C[C@@H](O)C(=O)CC2,5.6%
15,CCOc1ccc(OCC)c(NC(=O)C2CCCN(C(=O)c3ccc(Cl)cc3)C2)c1 (configuration not stated),-9.86%
16,COc1ccc(OC)c(NC(=O)CSc2nnc(CNC(=O)c3cccs3)o2)c1,13%
17,COc1ccc(C(=O)OC(C)C(=O)NCC2CCCCC2)cc1S(=O)(=O)N1CCOCC1 (configuration not stated),-28.7%
18,CCC(=O)Nc1cccc(-c2cc3ccccc3oc2=O)c1,7.85%
19,COc1cc2cc(C#N)c(SCC(=O)Nc3cc(C)on3)nc2cc1OC,-3.85%
